PubChem BioAssay AID1159580 (chemical genetic matrix, 2015)
Several values for one entry are separate records, joined by “and”; a condition that tells them apart may be missing. Identical values can stand only once. Out of some 5,500 compounds screened, about 2,000 (36%) were called active. Not shown: some 18% with an inconclusive outcome. Cut-off read from the data, not from the text of the source: active = normalized growth mostly below about 0.91 (no sharp cut-off); inconclusive = no clear call, values can overlap the other calls; inactive = mostly above about 0.92. The list shows a part of the results.

Test: chemical genetic growth profiling, strain panel (AID 1159580);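 note: tested at 20 µM; growth read once vehicle control cultures reached saturation at 30 °C; 1 = growth at the plate median or of vehicle wells; lower values mean less growth of the strain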
Settings: S. cerevisiae deletion strains, growth OD

Measured: normalized growth

C#CCCCCCCCCCCCC(O)CC(O)CO (configuration not stated)
inactive: locus YAL013W, strain DEP1, stronger effect = lower value 1 | locus YAL021C, strain ccr4, stronger effect = lower value 0.979 | locus YAL026C, strain drs2, stronger effect = lower value 0.992 | locus YAL030W, strain snc1, stronger effect = lower value 0.99 | locus YBL061C, strain skt5, stronger effect = lower value 0.987 | locus YBR009C, strain hhf1, stronger effect = lower value 0.991 | locus YBR021W, strain FUR4, stronger effect = lower value 0.974 | locus YBR023C, strain chs3, stronger effect = lower value 0.983 | locus YBR171W, strain sec66, stronger effect = lower value 0.999 | locus YBR229C, strain ROT2, stronger effect = lower value 1 | locus YBR231C, strain swc5, stronger effect = lower value 0.993 | locus YBR279W, strain paf1, stronger effect = lower value 0.995 | locus YCL011C, strain gbp2, stronger effect = lower value 0.988 | locus YCL016C, strain dcc1, stronger effect = lower value 0.97 | locus YCL029C, strain bik1, stronger effect = lower value 1.01 | locus YCL061C, strain MRC1, stronger effect = lower value 0.979 | locus YCL069W, strain vba3, stronger effect = lower value 0.992 | locus YCR088W, strain abp1, stronger effect = lower value 0.985 | locus YDL005C, strain med2, stronger effect = lower value 0.974 | locus YDL035C, strain GPR1, stronger effect = lower value 0.984 | locus YDL040C, strain nat1, stronger effect = lower value 0.988 | locus YDL074C, strain BRE1, stronger effect = lower value 0.988 | locus YDL101C, strain DUN1, stronger effect = lower value 1.01 | locus YDL134C, strain PPH21, stronger effect = lower value 0.995 | locus YDL185W, strain tfp1, stronger effect = lower value 1.01 | locus YDL192W, strain arf1, stronger effect = lower value 1 | locus YDR001C, strain nth1, stronger effect = lower value 0.982 | locus YDR069C, strain doa4, stronger effect = lower value 0.994 | locus YDR101C, strain arx1, stronger effect = lower value 0.987 | locus YDR137W, strain rgp1, stronger effect = lower value 0.986 | locus YDR150W, strain NUM1, stronger effect = lower value 0.999 | locus YDR159W, strain sac3, stronger effect = lower value 1 | locus YDR162C, strain NBP2, stronger effect = lower value 1.03 | locus YDR195W, strain ref2 0.986 | locus YDR297W, strain sur2, stronger effect = lower value 0.988 | locus YDR318W, strain mcm21, stronger effect = lower value 1.01 | locus YDR334W, strain swr1, stronger effect = lower value 0.991 | locus YDR335W, strain msn5, stronger effect = lower value 0.988 | locus YDR388W, stronger effect = lower value 0.999 | locus YDR392W, strain spt3, stronger effect = lower value 0.877 | locus YDR502C, strain sam2, stronger effect = lower value 1 | locus YEL003W, strain gim4, stronger effect = lower value 0.98 | locus YEL037C, strain rad23, stronger effect = lower value 0.995 | locus YEL061C, strain CIN8 (second series), stronger effect = lower value 0.986 | locus YEL061C, strain CIN8, stronger effect = lower value 0.997 | locus YER015W, strain faa2, stronger effect = lower value 0.972 | locus YER016W, strain bim1, stronger effect = lower value 0.989 | locus YER110C, stronger effect = lower value 1 | locus YER111C, strain swi4, stronger effect = lower value 0.971 | locus YER155C, strain BEM2 (second series), stronger effect = lower value 0.953 | locus YER155C, strain BEM2, stronger effect = lower value 1.01 | locus YER167W, strain BCK2, stronger effect = lower value 0.998 | locus YFR010W, strain ubp6, stronger effect = lower value 0.993 | locus YGL078C, strain dbp3, stronger effect = lower value 1.02 | locus YGL086W, strain mad1, stronger effect = lower value 1.01 | locus YGL167C, strain pmr1, stronger effect = lower value 0.983 | locus YGL173C, strain kem1, stronger effect = lower value 0.983 | locus YGL227W, strain vid30, stronger effect = lower value 0.993 | locus YGL240W, strain doc1, stronger effect = lower value 1 | locus YGL248W, strain PDE1, stronger effect = lower value 0.997 | locus YGL253W, strain hxk2, stronger effect = lower value 0.991 | locus YGR078C, strain PAC10, stronger effect = lower value 0.981 | locus YGR135W, strain pre9, stronger effect = lower value 0.992 | locus YGR229C, strain SMI1, stronger effect = lower value 1.07 | locus YGR252W, strain gcn5, stronger effect = lower value 0.993 | locus YHR013C, strain ard1, stronger effect = lower value 0.939 | locus YHR027C, strain rpn1, stronger effect = lower value 0.984 | locus YHR079C, strain IRE1 (second series), stronger effect = lower value 1 | locus YHR094C, strain hxt1, stronger effect = lower value 1.01 | locus YHR129C, strain ARP1, stronger effect = lower value 0.996 | locus YHR142W, strain chs7, stronger effect = lower value 0.96 | locus YHR200W, strain rpn10, stronger effect = lower value 1.01 | locus YIL066C, strain RNR3, stronger effect = lower value 0.983 | locus YIL073C, strain SPO22, stronger effect = lower value 1.03 | locus YIL125W, strain kgd1, stronger effect = lower value 1.03 | locus YIR030C, strain dcg1, stronger effect = lower value 1 | locus YJL092W, strain hpr5, stronger effect = lower value 0.98 | locus YJL095W, strain BCK1 (second series), stronger effect = lower value 0.985 | locus YJL115W, strain asf1, stronger effect = lower value 0.968 | locus YJL129C, strain trk1, stronger effect = lower value 0.963 | locus YJL134W, strain LCB3, stronger effect = lower value 1.03 | locus YJL154C, strain vps35, stronger effect = lower value 0.976 | locus YJL164C, strain tpk1, stronger effect = lower value 0.982 | locus YJL166W, strain qcr8, stronger effect = lower value 0.98 | locus YJL168C, strain set2, stronger effect = lower value 1.01 | locus YJL187C, strain SWE1 (second series), stronger effect = lower value 0.992 | locus YJL187C, strain SWE1, stronger effect = lower value 0.979 | locus YJR043C, strain POL32, stronger effect = lower value 0.989 | locus YJR066W, strain TOR1, stronger effect = lower value 0.835
active: locus YHR079C, strain IRE1, stronger effect = lower value 0.782
1.03 (inactive) and 0.819 (active): locus YJL095W, strain BCK1, stronger effect = lower value
0.999 (inactive) and 0.85 (active): locus YHR030C, strain SLT2, stronger effect = lower value
